Experimental data from PubChem BioAssay.
Activity calls are given as the source filed them.

Assay: E. coli growth modulation, two-sided OD650, primary screen, E. coli filamentation project, strain DRC41, 24 h (AID 1093);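 further: MC1000 strain lacking acrAB efflux and sulA so SOS filamentation is blocked; test concentration not given here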
Conditions: OD650, 24 h, higher = more signal, called active from +8 up or from −8 down

Row | SMILES | z-score
1 | C[N+](C)(C)CCCC[C@@H]1NC(=O)[C@@H]2C[C@H](C(=O)NCCCCCCN)[C@H](c3cccc(OCCO)c3)N2C1=O | 0.0037 (inactive)
2 | COC(=O)[C@@H]1N=C(c2ccc(OCCCO)cc2)O[C@@H]1C | 0.98 (inactive)
3 | Cc1ccc(N2C(=O)c3ccccc3[C@@H](C(=O)NCCCN(C)C)[C@@H]2c2ccc(CO)cc2)nc1 | 0.213 (inactive)
4 | C#CCN(Cc1ccccc1Br)[C@H](/C=C/c1ccccc1)[C@@H](O)Cc1ccccc1 | 1.44 (inactive)
5 | COCCOC(=O)N1C(=O)[C@@]2(c3cc(C#CC4=CCCCC4)ccc31)[C@H](c1ccccc1OCCO)N1[C@H](c3ccccc3)[C@H](c3ccccc3)OC(=O)[C@H]1[C@@H]2C(=O)NC[C@H](O)c1ccccc1 | -0.314 (inactive)
6 | NCCCCCCNC(=O)[C@@H]1C[C@@H]2C(=O)N[C@@H](CCCCN)C(=O)N2[C@@H]1c1ccc(O)cc1 | 0.445 (inactive)
7 | C=CC[C@]1(C(=O)N2CCOCC2)COC(c2ccc(OCCCO)cc2)=N1 | 0.0927 (inactive)
8 | COc1ccc(C(=O)Nc2ccc(CN3C(=O)[C@]4(O[C@H](CC(=O)N5Cc6ccccc6C[C@H]5CO)[C@@H]([Si](C)(C)c5ccc(OC)cc5)[C@@H]4C)c4ccccc43)cc2)cc1 | 0.315 (inactive)
9 | CCCNC(=O)[C@@H]1c2ccccc2C(=O)N(Cc2ccc(OC(F)(F)F)cc2)[C@H]1c1ccc(CO)cc1 | 0.937 (inactive)

Assay: small-molecule microarray binders of probe aLefty2, primary screen, biochemical, biotinylated probe, 635/667 nm fluorescence (AID 1094);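 further: score merges spot fluorescence near 667 nm with spot signal-to-noise ratio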
Conditions: higher = more signal

Row | SMILES | composite z-score
10 | C=CCC(OC(C)=O)[C@@H]1[C@@H](N(Cc2ccc(-c3ccccc3)cc2)C(=O)c2ccc(-c3ccccc3)cc2)c2cc(OCCCO)ccc2N1C(=O)c1ccc2ccccc2c1 (some centres undefined) | 0.0008
11 | CCOC(=O)C[C@H]1[C@H](OC(=O)c2cc3ccccc3oc2=O)[C@@H](NC(=O)c2ccc3ccccc3n2)c2cc(OCCCO)ccc2N1C(=O)Cc1ccc(OC)cc1 | -0.0391
12 | Cc1ccc(S[C@]2(C(=O)NCC(F)(F)F)CC(=O)N(Cc3cc(C(F)(F)F)cc(C(F)(F)F)c3)[C@@H]2c2ccc(CO)cc2)cc1 | -0.152
13 | COC(=O)[C@@]1(Cc2ccc(OC)cc2)[C@H]2c3cc(C(=O)N4CCCC4)n(CCc4c[nH]c5ccc(O)cc45)c3C[C@H]2CN1C(=O)c1ccccc1 | 0.379
14 | NC(=O)[C@@]1(Cc2ccccc2)COC(c2ccc(OCCCO)cc2)=N1 | -0.0736
15 | COCCOC(=O)N1C(=O)[C@@]2(c3cc(C#CCCO)ccc31)[C@H](C(=O)Nc1nc3ccccc3s1)[C@H]1C(=O)O[C@H](c3ccccc3)[C@H](c3ccccc3)N1[C@@H]2c1ccc(O)cc1 | 0.027
16 | COc1ccc([Si](C)(C)[C@@H]2[C@@H](CCO)O[C@]3(C(=O)N(Cc4ccccc4)c4ccc(N5CCOC5=O)cc43)[C@H]2C)cc1 | -0.0722
17 | C=C(/C(=C/C[C@H](OC(C)=O)c1ccc(CO)o1)c1cnc2ccccc2c1)C(C)C | -0.044
18 | COC(=O)[C@@]1(Cc2ccccc2)[C@H]2c3cc(C(=O)N4CCCC4)n(CCc4ccccn4)c3C[C@H]2CN1C(=O)c1ccccc1 | 0.754
19 | COCC(=C=CC[C@H](O)c1ccc(OCCO)cc1)CCO | 0.106
20 | CCOC(=O)C1=C[C@@H](C(C)(C)C)N(S(=O)(=O)c2ccc(C)cc2)[C@H]1c1cccc2ccccc12 | -0.034
21 | C=CC[C@@]1(C(=O)NCCCOC)N=C(c2ccc(OCCCO)cc2)O[C@@H]1c1ccccc1 | 0.211
22 | [N-]=[N+]=Nc1ccccc1C[C@]1(C(=O)NCCN2CCOCC2)COC(c2ccc(OCCCO)cc2)=N1 | 0.194
23 | Cc1ccc(F)cc1S(=O)(=O)N[C@@H]1CCN(Cc2ccc(Br)cc2)C1 | -0.161
24 | OCCCC1=CC(c2ccc(CN3CCCC3)cc2)N(Cc2cc3c(cc2Br)OCO3)CC1 (centres undefined) | 0.112
25 | COC(=O)C1=CC(CCCO)=CC(c2ccc(CN3CCCC3)cc2)N(Cc2cccc(OC(F)(F)F)c2)C=C1C(=O)OC (centres undefined) | 0.373
26 | CC(CO)N1C(=O)[C@@H]2[C@H]3C(=O)OCC=C[C@H]3OC23C=CCN(Cn2nnc4ccccc42)C(=O)[C@@H]13 (some centres undefined) | -0.185
27 | CC(C)NC(=O)[C@@]1(c2ccc([N+](=O)[O-])cc2)CC(=O)N(C2CCCCC2)[C@@H]1c1ccc(CO)cc1 | -0.271

Row | SMILES | composite z-score
28 | O=C1CS(=O)(=O)C(c2cccc([N+](=O)[O-])c2)N1c1ccccc1 (centres undefined) | 0.554
29 | NC(=O)NCC#Cc1ccc2c(c1)[C@]1(C(=O)N2)[C@H](c2ccccc2OCCO)N2[C@H](c3ccccc3)[C@H](c3ccccc3)OC(=O)[C@H]2[C@@H]1C(=O)NC[C@H](O)c1ccccc1 | 0.448
30 | CCCC[C@@H](O)C1=C(COc2ccccc2)C[C@H]2C(=O)N(Cc3ccccc3)C(=O)[C@H]2[C@H]1CO | -0.0907
31 | COC(=O)[C@@]1(Cc2ccc(F)cc2)[C@H]2c3cc(C(=O)N(C)C)n(Cc4ccc(OC(F)(F)F)cc4)c3C[C@H]2CN1C(=O)c1ccccc1 | -0.0623
32 | COCCOC(=O)N1C(=O)[C@@]2(c3cc(C#CC4=CCCCC4)ccc31)[C@H](c1ccccc1OCCO)N1[C@H](c3ccccc3)[C@H](c3ccccc3)OC(=O)[C@H]1[C@@H]2C(=O)N1CCN(c2ncccn2)CC1 | -0.142
33 | O=C1OCCC=C[C@H]2OC34C=CCN(c5ccc6ccccc6c5)C(=O)[C@H]3N(CCCO)C(=O)[C@@H]4C12 (some centres undefined) | -0.222
34 | CCCC=C(CCC)[C@@H](NS(=O)(=O)CC12CCC(CC1=O)C2(C)C)c1ccc(C(=O)OC)cc1 (some centres undefined) | 0.0672
35 | CC(C)[Si](C#C[Si](C(C)C)(C(C)C)C(C)C)(O[C@H](c1ccccc1)c1cn(Cc2ccccc2)nn1)C(C)C | -0.028
36 | C[N+](C)(C)CCCC[C@@H]1NC(=O)[C@@H]2C[C@H](C(=O)NCCCCCCN)[C@H](c3cccc(OCCO)c3)N2C1=O | 1.26
37 | COC(=O)[C@@H]1N=C(c2ccc(OCCCO)cc2)O[C@@H]1C | 0.0539
38 | Cc1ccc(N2C(=O)c3ccccc3[C@@H](C(=O)NCCCN(C)C)[C@@H]2c2ccc(CO)cc2)nc1 | 0.186
39 | C#CCN(Cc1ccccc1Br)[C@H](/C=C/c1ccccc1)[C@@H](O)Cc1ccccc1 | 0.195
40 | COCCOC(=O)N1C(=O)[C@@]2(c3cc(C#CC4=CCCCC4)ccc31)[C@H](c1ccccc1OCCO)N1[C@H](c3ccccc3)[C@H](c3ccccc3)OC(=O)[C@H]1[C@@H]2C(=O)NC[C@H](O)c1ccccc1 | -0.0671
41 | NCCCCCCNC(=O)[C@@H]1C[C@@H]2C(=O)N[C@@H](CCCCN)C(=O)N2[C@@H]1c1ccc(O)cc1 | 0.362
42 | C=CC[C@]1(C(=O)N2CCOCC2)COC(c2ccc(OCCCO)cc2)=N1 | 0.0386
43 | COc1ccc(C(=O)Nc2ccc(CN3C(=O)[C@]4(O[C@H](CC(=O)N5Cc6ccccc6C[C@H]5CO)[C@@H]([Si](C)(C)c5ccc(OC)cc5)[C@@H]4C)c4ccccc43)cc2)cc1 | -0.145
44 | CCCNC(=O)[C@@H]1c2ccccc2C(=O)N(Cc2ccc(OC(F)(F)F)cc2)[C@H]1c1ccc(CO)cc1 | 0.0286
